# From PubChem BioAssay (NCI)
# “And” between values parts separate entries of the source, which are not always exact repeats. Equal values may be shown once. The panel holds about 83,000 compounds, 20% with a hit somewhere; the sample as a whole holds those more often.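 Activity criterion: percent growth below 10, measured after cells in 96-well plates were exposed to a single compound concentration for 48 hours.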 The source made the active and inactive calls.
# Test system: MDA-MB-468 breast
# Experiment: NCI-60 one-dose screen, 48 h (100 = growth as untreated, 0 = no growth, -100 = all killed)
# Conditions: 10 µM unless noted
row,Compound,growth
1,Cc1ccc2cc3c(N)c4c(C)ccc(C)c4nc3nc2c1,29.9% (inactive)
2,COc1ccc(-c2cc(C(=O)N3N=C(c4ccc(N)cc4)CC3c3ccccc3)c3ccccc3n2)cc1 (stereo not given),29.3% (inactive)
3,O=[N+]([O-])c1ccc(/C=N\NC(=S)Nc2ccc(F)cc2)cc1,104% (inactive) and 101% (inactive)
4,O=[N+]([O-])c1ccc(SSc2ccc([N+](=O)[O-])cc2Cl)c(Cl)c1,74.6% (inactive)
5,CCN(CC)CCCOc1ccc2c(c1)O/C(=C\c1cccc(OC)c1)C2=O,79.8% (inactive)
